CCT chaperon mod – modulators of cytosolic chaperonin (CCT/TRiC) activity. activity change, % (test concentration not listed), hits read low. AID 651819. 360,000 tested, 0.3% active. purified chaperonin ATPase assay, HTRF ADP detection, 30 min; in the data active = activity change below about -30%; also: % is scaled to controls: 0 for no effect and ±100 for the full control effect
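We incubate TRiC, 40 or 20 nM final, with library compounds at 76 uM and 10 uM ATP for 30 min at 37 °C. ADP formed is detected with Transcreener HTRF reagents after 30 min at room temperature.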
MmCpn inh – M. maripaludis TRiC chaperonin inhibition; 330,000 tested, 0.031% active; AID 504842; Potency, µM (series often up to 76.9 µM), without a hit: at the highest dose activity, negative = inhibition, hits mostly inhibitors; purified Mm-Cpn ATPase, ADP Transcreener TR-FRET; also: potency is read from the fitted curve at half-maximal effect; % is scaled to controls: 0 for no effect and ±100 for the full control effect; nearly all actives have a fitted effect of over 80% in size
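Reaction buffer contained 30 mM Tris pH 7.4, 100 mM KCl, 5 mM MgCl2 and 1 mM DTT. Mm-CPN (25 nM final) hydrolysed 10 uM ATP over 30 min at 37°C; ADP was read by HTRF.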
gsp antag – antagonists of gsp mutant (McCune-Albright syndrome) | gsp-mutant cells, cAMP HTRF, 30 min | Potency, µM (doses to about 76.9 µM), for inactives: at the top dose activity change, negative = inhibition, actives largely listed as inhibitors | 340,000 tested, 0.4% active | AID 624288; calls by dose curve; cell line not stated here;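 also: intracellular cAMP measured with PDE inhibitor Ro 20-1724 present during compound exposure; potency is read from the fitted curve at half-maximal effect; % is scaled to controls: 0 for no effect and ±100 for the full control effect; nearly all actives have a fitted effect of over 65% in size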
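HTRF cAMP read-out (cAMP-d2 plus anti-cAMP antibody-K in lysis buffer, 30 min RT). Before lysis, cells are exposed to compounds with […] for 30 min at 37C in DPBS containing Ca/Mg, BSA and Tween 20.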
gsp agonist – activates gsp, the McCune-Albright syndrome mutation. gsp mutant cells, cAMP HTRF, 30 min. Potency, µM (titrated, usually from 76.9 µM), without a hit: at the top dose activation (cAMP increase), usual class: activators. 340,000 tested, 0.13% active; active = well fitted activation curve with a large enough effect; inconclusive = small, poorly fitted or top-dose-only effect, or another doubt; inactive = no such curve, though single readings can be large or run the other way; cell line not stated here;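 also: phosphodiesterase inhibitor Ro 20-1724 added with compounds to block cAMP breakdown; potency is read from the fitted curve at half-maximal effect; nearly all actives have a fitted effect of over 60% in size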
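Cells stably selected in G418 were plated at 2000/well, grown 16-24 hr, then given compounds in DMSO with the PDE inhibitor […] (300 uM solution added) for 30 min at 37C; cAMP was read by HTRF.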
RXFP1 antagonist – RXFP1 (human) relaxin receptor antagonism. Q9HBX9. HEK293-RXFP1, relaxin-stimulated cAMP HTRF, 30 min; active compounds read low. activity change, negative = inhibition, % at 57.5 µM. 350,000 tested, 0.59% active;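 active = activity change of -60% or lower, but not beyond a set lower limit; inconclusive = change between -60% and -40%, or beyond the set limit; inactive = change above -40%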; also: % is scaled to controls: 0 for no effect and ±100 for the full control effect
Target sequence (Q9HBX9 whole entry, looked up): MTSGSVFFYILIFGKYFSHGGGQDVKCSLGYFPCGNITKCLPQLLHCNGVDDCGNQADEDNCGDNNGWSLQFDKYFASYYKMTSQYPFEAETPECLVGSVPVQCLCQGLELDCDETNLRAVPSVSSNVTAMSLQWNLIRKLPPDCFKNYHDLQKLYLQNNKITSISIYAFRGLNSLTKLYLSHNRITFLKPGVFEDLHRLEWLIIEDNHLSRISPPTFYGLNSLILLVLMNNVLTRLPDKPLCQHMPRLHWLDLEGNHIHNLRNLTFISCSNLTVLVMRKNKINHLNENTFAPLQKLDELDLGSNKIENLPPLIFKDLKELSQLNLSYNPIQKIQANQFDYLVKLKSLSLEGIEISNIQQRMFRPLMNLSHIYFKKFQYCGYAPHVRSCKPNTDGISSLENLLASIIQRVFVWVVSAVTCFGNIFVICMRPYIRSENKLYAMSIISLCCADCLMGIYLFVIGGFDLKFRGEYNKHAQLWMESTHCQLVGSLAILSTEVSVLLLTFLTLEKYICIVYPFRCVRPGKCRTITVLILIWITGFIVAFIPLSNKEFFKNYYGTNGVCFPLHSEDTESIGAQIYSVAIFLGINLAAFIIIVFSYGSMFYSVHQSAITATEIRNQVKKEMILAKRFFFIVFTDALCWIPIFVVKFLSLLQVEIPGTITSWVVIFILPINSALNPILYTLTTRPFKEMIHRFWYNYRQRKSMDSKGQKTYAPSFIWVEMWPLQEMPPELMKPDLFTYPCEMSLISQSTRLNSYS
RXFP1 agonist – RXFP1 (human) receptor agonism; Q9HBX9; HEK293T-RXFP1 cAMP TR-FRET, 30 min; response scale: percent of porcine relaxin response, buffer zero; Potency, µM (titrated, usually from 57.5 µM), without a hit: top-dose activation, actives largely listed as activators; 370,000 tested, 0.3% active; also: potency is read from the fitted curve at half-maximal effect; % is scaled to controls: 0 for no effect and ±100 for the full control effect; nearly all actives have a fitted effect of over 60% in size
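Agonist response is measured as cAMP accumulation in an RXFP1-transfected HEK293T line under PDE4 inhibition. Values are scaled between buffer-only and 29 nM porcine relaxin, and EC50s come from standard Hill equation fits.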
* = called active by the depositor; ? = inconclusive; / = not tested or not shown; [ ] = another dose, or the depositor's remark. In the library only some 1.2% were active in any assay of this set; here they are far more common. Unless noted, calls follow the shape of the dose curve; as a rule, active = well fitted curve in the direction sought with a large enough effect; inconclusive = small, poorly fitted or top-dose-only effect, or another doubt; inactive = no such curve, though single readings can be large; an effect the other way counts as inactive or inconclusive.

SMILES | CCT chaperon mod | MmCpn inh | gsp antag | gsp agonist | RXFP1 antagonist | RXFP1 agonist
Cc1cc2ccccc2n1CCNC(=O)c1ccc(Br)cc1 | / | / | / | / | / | -1%
Cc1ccc(C(=O)Nc2nc(=O)n(C(=O)c3ccccc3C)s2)cc1 | 4 | -1% | 40µM* | 1% | -10 | 0%
COC(=O)c1ccc(NC(=O)c2ccc3c(c2)C(=O)N(Cc2cccnc2)C3=O)cc1 | -1 | 1% | 40µM* | 1% | -1 | 0%
Cc1cc(C)cc(Nc2ncnc3c2nc2n3CCCC2)c1 | / | / | / | / | -3 | -1%
CCc1sc2nc(SCC(=O)Nc3cc(C)on3)n(-c3cccc(OC)c3)c(=O)c2c1C | -36* | -3% | -6% | 3% | / | 22%
CCOc1cc(CNCc2ccccc2)ccc1OCc1ccc(Cl)cc1 | -5 | 0% | 6% | -54% | -96* | -3%
C[C@H](NC(=O)c1nc[nH]c1C(=O)NCc1ccccc1)C(=O)OCc1ccccc1 | -1 | -1% | 11µM* | -41% | / | -1%
CN1C(=O)C(C)(C)c2cc(S(=O)(=O)N3CCN(c4ccc(F)cc4)CC3)ccc21 | -2 | 0% | -13% | 23% | -60* | -4%
CC1=C(C(=O)Nc2cc(C(=O)N3CCN(c4cccc(C)c4C)CC3)ccc2C)SCCO1 | -4 | 0% | 50µM* | 13% | ? | 0%
Cc1c(OCC(=O)NCC(O)c2ccccc2)ccc2c(-c3ccccc3)cc(=O)oc12 (stereo not given) | -3 | 0% | 28µM* | / | / | 0%
CCCOc1cccc(C2c3c(oc4ccccc4c3=O)C(=O)N2c2nncs2)c1 (stereo not given) | / | / | / | / | -1 | 3%
CC(C)(C)c1ccc(C(=O)/C(C#N)=C/c2cccs2)cc1 | -1 | -6% | -10% | 6% | -87* | 3%
CCOC(=O)C1=C(CC)Nc2ccccc2N=C1NC(=O)Nc1ccc(Cl)c(Cl)c1 | 0 | -1% | 32µM* | -7% | -14 | 1%
CCOc1ccccc1N1CCN(C(=O)c2cc(-c3cc(OC)ccc3OC)nc3ccccc23)CC1 | -1 | -6% | 14µM* | 23% | 2 | 2%
CCOC(=O)N1CCN(C(=O)CSCC(=O)Nc2nc(-c3ccc(C)cc3)cs2)CC1 | 0 | 4% | 32µM* | -4% | 1 | 0%
O=C(NCCc1ccc(Cl)cc1)c1ccc2c(c1)N(Cc1ccccc1)C(=O)CS2 | / | / | / | / | -36 | 3%
Cn1c(=O)cc(SCC(=O)N2CCCC2)c2ccc(Cl)cc21 | 0 | 0% | -19% | 11µM* | 28 | 7%
Cc1c(CN(C)C(=O)c2cc(-c3ccccc3)nc3ccc(Br)cc23)cnn1C | / | / | / | / | / | 16µM*
N#C/C(C(N)=O)=c1/ccc2c(c1)N1C3=C(CCCC3)CC3CCCCC31N=2 (stereo not given) | -37* | -6% | -15% | -5% | -7 | -11%
CCc1nnc(NC(=O)CSc2nccn2Cc2ccc(Cl)cc2)s1 | / | / | / | / | -4 | 3%
NC(c1ccccc1)c1cccnc1 (stereo not given) | -1 | -11% | 6% | -12% | -1 | 1%
CCN(C(=O)COC(=O)c1cc(=O)[nH]c2ccccc12)c1c(N)n(Cc2ccccc2)c(=O)[nH]c1=O | -2 | / | 11% | -3% | -3 | /
CN1CCN(c2nc3c(c(=O)[nH]c(=O)n3C)n2Cc2ccc([N+](=O)[O-])cc2)CC1 | -76* | 1% | -8% | 2% | -1 | 3%
O=C(C[C@@H]1C[C@H]2c3cc(NC(=O)C4CCC4)ccc3O[C@H]2[C@@H](CO)O1)NCc1ccc(-c2ccccc2)cc1 | -3 | / | / | 32µM* | -3 | /
Cc1cn([C@@H](CCCCNC(=O)OC(C)(C)C)C(=O)NCCCCCCCCCCC(=O)N2CCN(C(=O)OC(C)(C)C)CC2)nn1 | 1 | 3% | 28µM* | / | / | 0%
SMILES | CCT chaperon mod | MmCpn inh | gsp antag | gsp agonist | RXFP1 antagonist | RXFP1 agonist
COc1ccccc1NC(=O)Cn1c(=O)n(Cc2nc(-c3ccccc3)no2)c(=O)c2ccccc21 | / | / | / | / | -4 | 3%
CCCCSc1nnc2c(n1)OC(c1ccc(C)s1)Nc1ccccc1-2 (stereo not given) | / | / | / | / | -6 | -1%
COc1ccc(C2C(=O)N(C3CCCCC3)CC(=O)N2CCC2=CCCCC2)cc1 (stereo not given) | / | / | / | / | -16 | 0%
COc1ccc(S(=O)(=O)N2CCC(c3nnnn3-c3ccccc3)CC2)cc1OC | / | / | / | / | -2 | -3%
CCc1ccc2nc(SCC(=O)Nc3ccccc3N3CCOCC3)c(C#N)cc2c1 | -5 | 0% | -8% | 1%[15.4 µM] | -1 | 0%
CN(C)S(=O)(=O)c1ccc2c(c1)C(=O)c1cc(S(=O)(=O)N(C)C)ccc1CC2 | / | -30% | / | / | / | -1%
CCC(Sc1nc2cc3c(cc2c(=O)n1CCCC(=O)NCc1ccc2c(c1)OCO2)OCO3)C(=O)NCCCOC (stereo not given) | / | / | / | / | -106* | 2%
Cc1cc(Nc2ccc(Br)c(C)c2)n2nc(-c3ccco3)nc2n1 | / | / | / | / | -27 | -1%
CN(C)S(=O)(=O)c1cccc(NC(=S)N/N=C/c2cccc(O)c2)c1 | -2 | -5% | 5% | -11% | -18 | 1%
O=S(=O)(c1ccc2[nH]c3c(c2c1)CCCC3)N1CCCCC1 | -73* | -1% | -7% | 2% | -8 | 2%
Cc1c(C(=O)OCC2CCCCC2)[nH]c2c1C(=O)CC(c1ccccc1Cl)C2 (stereo not given) | / | / | / | / | -7 | 1%
COc1ccc(-c2cc(C(F)(F)F)nc(N)n2)cc1 | -2 | 1% | -7% | -54%[15.4 µM] | -61* | -1%
COc1cccc(-n2c(-c3ccco3)nc3c(cnn3-c3ccccc3C)c2=O)c1 | / | / | / | / | / | 5%
COc1ccccc1N1CCN(C(=O)C2CCCN(S(=O)(=O)c3ccc4c(c3)CCCN4C(C)=O)C2)CC1 (stereo not given) | -2 | -2% | ? | -26%[15.4 µM] | -17 | -2%
c1ccc(-c2c(-c3ccccc3)n(Cc3ccco3)c3ncnc(NCCCn4ccnc4)c23)cc1 | 0 | -3% | -4% | -43% | -65* | 5%
O=C(Nc1ccc(F)cc1)c1cncs1 | -5 | -1% | 11% | 14%[15.4 µM] | 9 | 2%
Cc1nnc2ccc(-c3cccc(NC(=O)c4ccc(Cl)nc4)c3)nn12 | 0 | -3% | -14% | 7% | -15 | 11%
CCOC(=O)c1c(NC(NC(C)=O)C(Cl)(Cl)Cl)sc2c1CCCC2 (stereo not given) | 1 | 3% | 0% | -20% | -68* | -1%
Cc1ccc(C)c(N(C(=O)c2snc(C(N)=O)c2N)C(C(=O)NCC2CCCO2)c2cccs2)c1 (stereo not given) | 1 | -3% | / | 20%[15.4 µM] | ? | 3%
Cc1cc(OCCSc2nnc(-c3cccs3)n2C)ccc1Cl | 2 | -22% | 35µM* | 1% | -13 | 0%
COc1ccc(-c2nc(SCC(=O)Nc3ccc4c(c3)OCO4)c(-c3ccccc3)[nH]2)cc1 | / | / | / | / | -27 | 2%
CN(C)c1ccc(Nc2ncnc3sc4c(c23)CCCC4)cc1 | / | / | / | / | / | 4%

Screening results from PubChem.
